# “And” between values parts separate entries of the source, which are not always exact repeats. Equal values may be shown once. Inconclusive results are not listed. The source holds several records for some structures; these can differ, active in one and inactive in another. The source made the active and inactive calls. Rule for the calls, unless noted: active = hit-call score of the fitted dose curve at least 0.9, where 1 is the maximum; inactive = score below 0.9.
# How the values were obtained:
# [1] = biological target: Glucocorticoid receptor (Homo sapiens) (UniProt P04150); test: ATG_GR_TRANS: Attagene TRANS-FACTORIAL HepG2 Assay for human Glucocorticoid Receptor (GR) (AID 2282978; active = hit-call score of the fitted dose curve at least 0.9, where 1 is the maximum;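 note: activators score as hits since higher reporter transcript over DMSO is fitted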); conditions: HepG2 Attagene TRANS GR reporter, mRNA transcription
# Procedure, shortened: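 Exogenous NR-GAL4 fusion activity was assessed through induced GAL4-UAS reporter transcripts in transfected human HepG2 cells, quantified after 24 h by RT-PCR and fluorescent capillary electrophoresis with DMSO as baseline.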
# [2] = biological target: Bile acid receptor (Homo sapiens) (UniProt Q96RI1); test: ATG_FXR_TRANS: Attagene TRANS-FACTORIAL HepG2 Assay for Farnesoid X Receptor (FXR) (AID 2282979; active = hit-call score of the fitted dose curve at least 0.9, where 1 is the maximum;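 note: hits raise reporter mRNA above DMSO so AC50 marks FXR activation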); conditions: HepG2 Attagene TRANS FXR-GAL4 reporter transcription
# Procedure, shortened: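 Reporter transcripts from transfected HepG2 cells were measured 24 h after dosing, using RT-PCR with capillary electrophoresis of 6-FAM-labelled fragments. The read-out reflects activity of exogenous FXR-Gal4 chimera on GAL4-UAS units, with induction relative to DMSO.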
# [3] = biological target: Oxysterols receptor LXR-alpha (Homo sapiens) (UniProt Q13133); test: ATG_LXRa_TRANS: Attagene TRANS-FACTORIAL HepG2 Assay for human Liver X Receptor alpha (LXRa) (AID 2282980; active = hit-call score of the fitted dose curve at least 0.9, where 1 is the maximum); conditions: HepG2 Attagene TRANS reporter, LXRa transactivation
# Procedure, shortened: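 Chemical-induced reporter mRNA measured by RT-PCR with fluorescent labelling and capillary electrophoresis after 24 h dosing of transiently transfected HepG2 cells expressing exogenous NR-Gal4 chimeras; increases scored against DMSO baseline.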
# [4] = ATG_M_06_TRANS: Attagene TRANS-FACTORIAL HepG2 Assay for M06 Transcription Factor (Internal Marker) (AID 2282983; active = hit-call score of the fitted dose curve at least 0.9, where 1 is the maximum); conditions: HepG2 Attagene TRANS M06 internal marker reporter
# Procedure, shortened: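 Background-control reporter readout: after 24 h chemical exposure of transiently transfected HepG2 (GAL4-UAS reporter units), mRNA quantified by RT-PCR with fluorescent labeling and capillary electrophoresis. Gain-of-signal fitting against DMSO baseline.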
# [5] = biological target: Transcriptional activator Myb (Homo sapiens) (UniProt P10242); test: ATG_Myb_CIS: Attagene CIS-FACTORIAL HepG2 Assay for human Myeloblastosis (Myb) Proto-Oncogene Transcription Factor (AID 2282986); conditions: HepG2 Attagene CIS-FACTORIAL Myb reporter transcription; actives raise or lower the signal
# Procedure, shortened: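 In this HepG2 transient-transfection format, cis-regulated reporter mRNA is quantified 24 h post-dosing by RT-PCR with capillary electrophoresis, fitted bidirectionally to DMSO baseline.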
# [6] = biological target: Nuclear respiratory factor 1 (Homo sapiens) (UniProt Q16656); test: ATG_NRF1_CIS: Attagene CIS-FACTORIAL HepG2 Assay for human Nuclear Respiratory Factor 1 (NRF1) Orphan Gene (AID 2282987); conditions: HepG2 NRF1 cis-element reporter, Attagene multiplex; actives raise or lower the signal
# Procedure, shortened: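 Using DMSO as baseline, gain- or loss-of-signal was fitted for reporter mRNA levels in HepG2 cells transiently transfected with cis-regulated reporter units. Samples were taken 24 h after dosing and read by RT-PCR with capillary electrophoresis.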
# [7] = ATG_NFI_CIS: Attagene CIS-FACTORIAL HepG2 Assay for human Nuclear Factor I (NFI) (AID 2282989); conditions: HepG2 cis-regulatory reporter, NFI response element transcription; actives raise or lower the signal
# Procedure, shortened: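 Reporter transcription driven by endogenous transcription factors in HepG2 cells; 24 h treatment. Quantitation by labelled RT-PCR fragments on capillary electrophoresis, gain- or loss-of-signal relative to DMSO.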
# [8] = biological target: Myc proto-oncogene protein (Homo sapiens) (UniProt P01106); test: ATG_Myc_CIS: Attagene CIS-FACTORIAL HepG2 Assay for human Myelocytomatosis (Myc) Proto-Oncogene Transcription Factor (AID 2282990); conditions: HepG2, Attagene cis-reporter transcription factor activity; actives raise or lower the signal
# Procedure, shortened: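 HepG2, transient MRTU transfection (cis promoters, endogenous TFs); 24 h dosing; TriZol RNA → oligo(dT) RT → PCR → 6-FAM primer extension → HpaI cut → CE. Bidirectional fit vs DMSO.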
# [9] = ATG_NF_kB_CIS: Attagene CIS-FACTORIAL HepG2 Assay for human Nuclear Factor Kappa B (NF-kB) (AID 2282991); conditions: HepG2 Attagene cis-factorial NF-kB reporter mRNA; actives raise or lower the signal
# Procedure, shortened: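 Endpoint from a 52-component multiplexed HepG2 reporter panel: cis-regulated transcription units transiently transfected, 24 h dosing, reporter mRNA quantified by RT-PCR and capillary electrophoresis, scored as increase or decrease against DMSO.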
# [10] = ATG_NRF2_ARE_CIS: Attagene CIS-FACTORIAL HepG2 Assay for human Nuclear Factor Erythroid 2 Related Factor 2 (NFR2) response to Antioxidant Response Elements (ARE) (AID 2282992); conditions: HepG2 Attagene ARE/NRF2 reporter, transcription factor activity; actives raise or lower the signal
# Procedure, shortened: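 Endogenous transcription factor activity read out as reporter transcript levels (RT-PCR plus capillary electrophoresis, fluorescence) in transiently transfected HepG2 cells. Measured at 24 h after dosing; gain or loss of signal fitted versus DMSO.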
# [11] = ATG_Oct_MLP_CIS: Attagene CIS-FACTORIAL HepG2 Assay for human Octamer-Binding Transcription Factor (Oct) (AID 2282993); conditions: HepG2 Attagene cis-factorial Oct reporter, mRNA; actives raise or lower the signal
# Procedure, shortened: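 Transfected HepG2 cells, 24 h treatment. Reporter mRNA quantified by RT-PCR–capillary electrophoresis; bidirectional fitting against DMSO.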
# [12] = biological target: Cellular tumor antigen p53 (Homo sapiens) (UniProt P04637); test: ATG_p53_CIS: Attagene CIS-FACTORIAL HepG2 Assay for human p53 Transcription Factor (AID 2282994); conditions: HepG2 p53 cis-element reporter, Attagene mRNA; actives raise or lower the signal
# Procedure, shortened: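 Endogenous p53 activity read in transiently transfected HepG2 from a cis-element-driven reporter transcript after 24 h exposure. RNA reverse-transcribed, PCR-amplified, fluorescently labelled and sized by capillary electrophoresis; gain or loss fitted against DMSO baseline.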
# [13] = BSK_3C_TissueFactor: BioMAP Diversity Plus: 3C Assay for Tissue Factor Biomarker Activity (AID 2282997); conditions: BioMAP 3C HUVEC, tissue factor biomarker readout; actives raise or lower the signal
# Procedure, shortened: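 Tissue factor on primary human umbilical vein endothelium was read by ELISA 24 h after dosing, gain or loss relative to DMSO. Cytotoxicity ran alongside via SRB (0.1%, TCA-fixed, 560 nm).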
# [14] = BSK_3C_uPAR: BioMAP Diversity Plus: 3C Assay for Urokinase-type plasminogen activator receptor (uPAR) Biomarker Activity (AID 2282998); conditions: BioMAP 3C HUVEC, uPAR biomarker ELISA; actives raise or lower the signal
# Procedure, shortened: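 Readout: ELISA for surface uPAR. System: human umbilical vein endothelial primary cells, 24 h after chemical exposure. Analysis: bidirectional fit, DMSO baseline.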
# [15] = BSK_3C_VCAM1: BioMAP Diversity Plus: 3C Assay for Vascular cell adhesion molecule 1 (VCAM1) Biomarker Activity (AID 2282999); conditions: BioMAP 3C HUVEC, VCAM1 ELISA, cytokine-stimulated; actives raise or lower the signal
# Procedure, shortened: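 Activity fitted in both directions relative to DMSO, with ELISA measurement of the surface marker on primary HUVEC (3C) at 24 h post-treatment; parallel SRB staining (0.1% SRB, TCA-fixed, 560 nm) flagged overt cytotoxicity.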
# [16] = BSK_4H_Eotaxin3: BioMAP Diversity Plus: 4H Assay for Eotaxin 3 Biomarker Activity (AID 2283000); conditions: primary human endothelial cells (HUVEC); actives raise or lower the signal;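 for outcome: CCL26 protein level quantified by ELISA in parallel with SRB cytotoxicity check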
# Procedure, shortened: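 Human umbilical vein endothelial cells (BSK_4H system) dosed with test chemical; Eotaxin-3 (CCL26) measured by ELISA 24 h after dosing. Bidirectional curve fitting relative to DMSO negative control as baseline.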
# [17] = biological target: Oxysterols receptor LXR-beta (Homo sapiens) (UniProt P55055); test: ATG_LXRb_TRANS: Attagene TRANS-FACTORIAL HepG2 Assay for human Liver X Receptor beta (LXRb) (AID 2282981; active = hit-call score of the fitted dose curve at least 0.9, where 1 is the maximum); conditions: HepG2 Attagene TRANS GAL4-LXRb reporter, mRNA
# Procedure, shortened: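 After 24 h of chemical treatment, transfected HepG2 cells yield total RNA; reporter cDNA is PCR-amplified, FAM-labelled, HpaI-cut and run on capillary electrophoresis. Signal reflects chimeric LXRb-Gal4 activity on GAL4-UAS reporters.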
# [18] = ATG_M_32_TRANS: Attagene TRANS-FACTORIAL HepG2 Assay for M32 Transcription Factor (Internal Marker) (AID 2282984; active = hit-call score of the fitted dose curve at least 0.9, where 1 is the maximum;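 note: transcript level of a background control reporter unit measured by RT-PCR and capillary electrophoresis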); conditions: HepG2 Attagene TRANS M32 internal marker reporter
# Procedure, shortened: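 Cell-based TRANS-format assay in HepG2: exogenous chimeric GAL4 reporter units transiently expressed, compounds applied 24 h. Reporter mRNA detected by RT-PCR plus capillary electrophoresis; this readout is an internal background marker.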
# [19] = biological target: Nuclear receptor subfamily 4 group A member 2 (Homo sapiens) (UniProt P43354); test: ATG_NURR1_TRANS: Attagene TRANS-FACTORIAL HepG2 Assay for human Nuclear Receptor Related Protein 1 (NURR1) (AID 2282985; active = hit-call score of the fitted dose curve at least 0.9, where 1 is the maximum); conditions: HepG2 Attagene TRANS reporter, mRNA readout
# Procedure, shortened: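 Measures transcriptional activation by an exogenous NR-Gal4 chimera in transfected HepG2 liver cells. After 24 h, reporter RNA is reverse-transcribed, amplified and resolved by capillary electrophoresis; DMSO defines baseline.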
# [20] = biological target: human Peroxisome Proliferator-activated Receptor alpha (PPARa), PPARA (gene 5465) (UniProt Q07869); test: ATG_PPARa_TRANS: Attagene TRANS-FACTORIAL HepG2 Assay for human Peroxisome Proliferator-activated Receptor alpha (PPARa) (AID 2283001; active = hit-call score of the fitted dose curve at least 0.9, where 1 is the maximum)
# Procedure, shortened: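 Transfected HepG2 cells treated with test chemical for 24 h. RNA isolated, reverse-transcribed with oligo(dT), PCR-amplified, FAM-labelled and HpaI-digested. Fragments sized by capillary electrophoresis; gain-of-signal fit relative to DMSO.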
# Chain of Transcriptional activator Myb (Homo sapiens) (P10242 whole entry, looked up): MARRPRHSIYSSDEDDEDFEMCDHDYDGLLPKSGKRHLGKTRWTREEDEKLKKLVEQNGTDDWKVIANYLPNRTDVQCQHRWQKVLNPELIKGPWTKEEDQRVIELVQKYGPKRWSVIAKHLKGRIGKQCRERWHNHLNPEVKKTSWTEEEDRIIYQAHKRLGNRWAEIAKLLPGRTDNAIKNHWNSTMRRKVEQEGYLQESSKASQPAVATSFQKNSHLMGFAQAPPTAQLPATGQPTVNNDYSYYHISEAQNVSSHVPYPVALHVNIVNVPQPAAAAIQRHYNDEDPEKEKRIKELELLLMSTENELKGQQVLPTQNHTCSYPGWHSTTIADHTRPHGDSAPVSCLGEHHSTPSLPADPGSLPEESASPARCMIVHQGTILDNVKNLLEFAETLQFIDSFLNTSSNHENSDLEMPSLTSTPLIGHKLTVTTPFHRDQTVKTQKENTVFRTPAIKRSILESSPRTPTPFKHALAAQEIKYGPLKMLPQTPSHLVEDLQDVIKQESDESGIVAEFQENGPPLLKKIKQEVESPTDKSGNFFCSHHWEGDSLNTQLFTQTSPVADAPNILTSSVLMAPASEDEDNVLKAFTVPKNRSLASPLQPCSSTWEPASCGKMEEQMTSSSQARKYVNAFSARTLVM
# Chain of Myc proto-oncogene protein (Homo sapiens) (P01106 whole entry, looked up): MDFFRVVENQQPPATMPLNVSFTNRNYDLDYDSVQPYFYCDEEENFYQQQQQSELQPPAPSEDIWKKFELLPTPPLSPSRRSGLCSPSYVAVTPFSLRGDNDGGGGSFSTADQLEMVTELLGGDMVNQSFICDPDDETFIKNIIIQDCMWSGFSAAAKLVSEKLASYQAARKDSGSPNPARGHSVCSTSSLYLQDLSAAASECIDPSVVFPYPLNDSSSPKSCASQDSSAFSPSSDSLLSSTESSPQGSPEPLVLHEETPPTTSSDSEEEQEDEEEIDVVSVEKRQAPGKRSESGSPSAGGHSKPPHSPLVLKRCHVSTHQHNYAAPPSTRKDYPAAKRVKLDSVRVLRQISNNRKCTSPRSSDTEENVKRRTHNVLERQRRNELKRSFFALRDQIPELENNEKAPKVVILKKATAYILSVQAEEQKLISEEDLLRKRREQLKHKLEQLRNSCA
# Chain of human Peroxisome Proliferator-activated Receptor alpha (PPARa), PPARA (gene 5465) (Q07869 whole entry, looked up, the tested form may be a part): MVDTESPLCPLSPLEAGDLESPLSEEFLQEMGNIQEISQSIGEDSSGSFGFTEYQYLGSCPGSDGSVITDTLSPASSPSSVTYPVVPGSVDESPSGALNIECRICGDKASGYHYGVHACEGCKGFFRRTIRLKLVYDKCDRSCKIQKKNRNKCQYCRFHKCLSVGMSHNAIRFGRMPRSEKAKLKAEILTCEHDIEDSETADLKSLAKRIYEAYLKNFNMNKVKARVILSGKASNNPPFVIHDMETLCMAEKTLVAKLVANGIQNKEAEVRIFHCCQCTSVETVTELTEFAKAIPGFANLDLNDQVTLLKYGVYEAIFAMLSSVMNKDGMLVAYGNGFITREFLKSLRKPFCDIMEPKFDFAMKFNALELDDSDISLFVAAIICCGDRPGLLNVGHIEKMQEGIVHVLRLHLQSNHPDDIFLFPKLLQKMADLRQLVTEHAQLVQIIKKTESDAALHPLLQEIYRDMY
# Chain of Nuclear respiratory factor 1 (Homo sapiens) (Q16656 whole entry, looked up): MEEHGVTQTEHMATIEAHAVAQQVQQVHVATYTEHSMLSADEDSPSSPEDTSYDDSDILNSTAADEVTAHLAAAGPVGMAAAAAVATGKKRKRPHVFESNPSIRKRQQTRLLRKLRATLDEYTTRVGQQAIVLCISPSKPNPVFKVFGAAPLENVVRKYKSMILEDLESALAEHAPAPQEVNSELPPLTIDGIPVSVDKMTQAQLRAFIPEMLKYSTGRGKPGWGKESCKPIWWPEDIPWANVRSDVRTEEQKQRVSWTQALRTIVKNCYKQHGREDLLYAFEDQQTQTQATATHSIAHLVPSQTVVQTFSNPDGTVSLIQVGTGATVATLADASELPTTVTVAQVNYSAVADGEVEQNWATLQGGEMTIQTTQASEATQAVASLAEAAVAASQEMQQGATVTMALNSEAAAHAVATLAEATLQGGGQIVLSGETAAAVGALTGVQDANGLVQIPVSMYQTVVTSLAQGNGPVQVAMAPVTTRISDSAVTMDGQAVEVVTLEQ
# Chain of Oxysterols receptor LXR-beta (Homo sapiens) (P55055 whole entry, looked up, the tested form may be a part): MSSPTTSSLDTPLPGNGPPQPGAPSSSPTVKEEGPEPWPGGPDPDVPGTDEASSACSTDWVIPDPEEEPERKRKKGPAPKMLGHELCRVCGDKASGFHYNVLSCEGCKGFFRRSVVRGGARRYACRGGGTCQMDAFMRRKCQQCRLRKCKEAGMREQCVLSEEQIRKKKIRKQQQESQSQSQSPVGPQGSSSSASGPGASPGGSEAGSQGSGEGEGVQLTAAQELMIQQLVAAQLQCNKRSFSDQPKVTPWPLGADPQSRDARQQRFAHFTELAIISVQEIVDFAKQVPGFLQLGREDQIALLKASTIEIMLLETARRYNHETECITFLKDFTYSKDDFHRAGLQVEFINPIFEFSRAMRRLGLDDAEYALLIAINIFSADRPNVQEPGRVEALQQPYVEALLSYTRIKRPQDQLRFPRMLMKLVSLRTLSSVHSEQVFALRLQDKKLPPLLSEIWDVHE
# Chain of Cellular tumor antigen p53 (Homo sapiens) (P04637 whole entry, looked up): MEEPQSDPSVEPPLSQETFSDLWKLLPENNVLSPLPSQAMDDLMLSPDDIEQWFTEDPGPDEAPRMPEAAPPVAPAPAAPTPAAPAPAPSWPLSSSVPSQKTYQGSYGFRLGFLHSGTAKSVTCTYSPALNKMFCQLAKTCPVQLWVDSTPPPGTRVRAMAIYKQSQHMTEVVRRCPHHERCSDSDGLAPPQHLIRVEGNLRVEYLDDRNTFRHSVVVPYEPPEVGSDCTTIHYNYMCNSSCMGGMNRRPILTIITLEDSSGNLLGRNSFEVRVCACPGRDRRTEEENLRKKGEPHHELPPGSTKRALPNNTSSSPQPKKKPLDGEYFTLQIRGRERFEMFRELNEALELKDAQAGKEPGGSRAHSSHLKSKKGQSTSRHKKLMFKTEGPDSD
# Chain of Oxysterols receptor LXR-alpha (Homo sapiens) (Q13133 whole entry, looked up, the tested form may be a part): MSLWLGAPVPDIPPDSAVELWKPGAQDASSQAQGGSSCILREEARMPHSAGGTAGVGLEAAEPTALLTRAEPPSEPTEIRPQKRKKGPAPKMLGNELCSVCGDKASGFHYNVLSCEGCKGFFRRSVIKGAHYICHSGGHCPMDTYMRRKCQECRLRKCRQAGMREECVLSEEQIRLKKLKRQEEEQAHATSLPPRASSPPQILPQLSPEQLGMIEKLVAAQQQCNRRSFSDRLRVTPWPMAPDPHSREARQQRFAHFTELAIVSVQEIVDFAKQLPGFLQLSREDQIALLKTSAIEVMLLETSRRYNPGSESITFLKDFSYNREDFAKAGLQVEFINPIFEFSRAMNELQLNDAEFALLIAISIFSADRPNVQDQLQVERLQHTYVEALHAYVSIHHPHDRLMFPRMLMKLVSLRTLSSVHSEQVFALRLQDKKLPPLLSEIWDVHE
# Chain of Glucocorticoid receptor (Homo sapiens) (P04150 whole entry, looked up, the tested form may be a part): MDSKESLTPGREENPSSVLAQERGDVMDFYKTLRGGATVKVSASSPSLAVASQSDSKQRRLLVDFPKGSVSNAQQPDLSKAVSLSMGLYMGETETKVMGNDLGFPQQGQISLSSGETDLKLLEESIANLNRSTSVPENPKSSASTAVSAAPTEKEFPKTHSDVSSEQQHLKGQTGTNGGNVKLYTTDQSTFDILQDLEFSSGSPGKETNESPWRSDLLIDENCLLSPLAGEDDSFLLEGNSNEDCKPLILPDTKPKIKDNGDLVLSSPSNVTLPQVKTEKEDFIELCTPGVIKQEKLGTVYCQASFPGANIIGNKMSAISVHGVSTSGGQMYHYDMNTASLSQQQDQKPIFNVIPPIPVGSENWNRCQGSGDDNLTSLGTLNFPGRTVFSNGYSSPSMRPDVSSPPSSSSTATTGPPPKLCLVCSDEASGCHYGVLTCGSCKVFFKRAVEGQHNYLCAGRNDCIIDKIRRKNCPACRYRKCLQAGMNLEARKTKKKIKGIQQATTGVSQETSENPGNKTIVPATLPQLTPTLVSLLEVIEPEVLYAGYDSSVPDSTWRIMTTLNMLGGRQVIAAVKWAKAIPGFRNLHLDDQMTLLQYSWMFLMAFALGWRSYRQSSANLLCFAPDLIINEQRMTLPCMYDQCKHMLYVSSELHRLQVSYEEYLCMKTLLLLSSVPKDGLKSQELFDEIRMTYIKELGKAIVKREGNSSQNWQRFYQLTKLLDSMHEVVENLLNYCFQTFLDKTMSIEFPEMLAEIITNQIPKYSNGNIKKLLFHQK
# Chain of Nuclear receptor subfamily 4 group A member 2 (Homo sapiens) (P43354 whole entry, looked up, the tested form may be a part): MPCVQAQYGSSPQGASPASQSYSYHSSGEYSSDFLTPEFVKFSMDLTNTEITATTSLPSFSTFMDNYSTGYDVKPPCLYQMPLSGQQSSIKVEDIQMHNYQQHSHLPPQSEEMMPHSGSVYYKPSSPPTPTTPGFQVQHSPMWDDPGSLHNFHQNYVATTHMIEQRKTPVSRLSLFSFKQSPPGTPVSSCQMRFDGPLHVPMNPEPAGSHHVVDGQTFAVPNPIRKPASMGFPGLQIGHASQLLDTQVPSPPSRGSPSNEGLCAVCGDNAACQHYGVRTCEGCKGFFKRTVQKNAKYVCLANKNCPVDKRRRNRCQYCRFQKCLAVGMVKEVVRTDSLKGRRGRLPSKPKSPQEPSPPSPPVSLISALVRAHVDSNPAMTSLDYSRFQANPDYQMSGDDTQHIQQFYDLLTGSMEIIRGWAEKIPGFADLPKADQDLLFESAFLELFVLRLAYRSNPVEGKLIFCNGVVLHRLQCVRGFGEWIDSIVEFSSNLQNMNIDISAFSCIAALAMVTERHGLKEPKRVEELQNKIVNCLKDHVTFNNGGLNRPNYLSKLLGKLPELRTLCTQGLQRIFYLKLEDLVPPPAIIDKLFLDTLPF
smiles,measurement,setting,value
O=C(OCCCCCCOC(=O)c1ccccc1)c1ccccc1,outcome,[1],inactive
same,outcome,[2],inactive
same,outcome,[3],inactive
same,outcome,[4],inactive
same,outcome,[5],inactive
same,outcome,[6],inactive
same,outcome,[7],inactive
same,outcome,[8],inactive
same,outcome,[9],inactive
same,outcome,[10],inactive
same,outcome,[11],inactive
same,outcome,[12],inactive
same,outcome,[13],inactive
same,outcome,[14],inactive
same,outcome,[15],inactive
same,outcome,[16],inactive
O=C(O)Cc1cc(I)c(Oc2ccc(O)c(I)c2)c(I)c1,outcome,[1],inactive
same,outcome,[2],inactive
same,outcome,[3],inactive
same,outcome,[4],inactive
same,outcome,[18],inactive
same,AC50,[19],82 µM (active) and 100 µM (active)
same,outcome,[5],inactive
same,AC50,[6],159 µM (active)
same,outcome,[6],inactive
same,outcome,[7],inactive
same,outcome,[8],inactive
same,outcome,[9],inactive
same,AC50,[10],70 µM (active) [middle of 4 runs]
same,AC50,[11],35.7 µM (active) and 100 µM (active)
same,outcome,[11],inactive
same,AC50,[12],25.9 µM (active) and 26.4 µM (active) and 9.57 µM (active)
same,outcome,[12],inactive
same,outcome,[13],inactive
same,outcome,[14],inactive
same,outcome,[15],inactive
same,AC50,[16],31.3 µM (active)
same,outcome,[20],inactive
Cc1ccc2oc(CN(Cc3ccccc3)C(=O)Nc3c(F)cc(F)cc3F)c(-c3ccc(Cl)cc3)c2c1,outcome,[1],inactive
same,outcome,[3],inactive
same,outcome,[17],inactive
same,outcome,[4],inactive
same,outcome,[18],inactive
same,outcome,[5],inactive
same,outcome,[6],inactive
same,outcome,[7],inactive
same,outcome,[8],inactive
same,outcome,[9],inactive
same,outcome,[10],inactive
same,outcome,[11],inactive
same,outcome,[12],inactive
same,outcome,[13],inactive
same,AC50,[14],10.8 µM (active)
same,outcome,[15],inactive
same,outcome,[16],inactive
CCO[Si](CCCNC(N)=O)(OCC)OCC,outcome,[1],inactive
same,outcome,[2],inactive
same,outcome,[4],inactive
same,outcome,[18],inactive
same,outcome,[5],inactive
same,outcome,[6],inactive
same,outcome,[7],inactive
same,outcome,[8],inactive
same,outcome,[10],inactive
same,outcome,[11],inactive
same,outcome,[12],inactive
same,outcome,[13],inactive
same,outcome,[14],inactive
same,outcome,[15],inactive
same,outcome,[16],inactive
CCCCOC(=O)c1ccc(O)cc1,outcome,[1],inactive
same,AC50,[2],66.1 µM (active)
same,outcome,[2],inactive
same,outcome,[3],inactive
same,outcome,[17],inactive
same,outcome,[4],inactive
same,outcome,[18],inactive
same,AC50,[5],162 µM (active)
same,outcome,[5],inactive
same,AC50,[6],100 µM (active)
same,outcome,[6],inactive
same,AC50,[7],100 µM (active)
same,outcome,[7],inactive
same,AC50,[8],100 µM (active)
same,outcome,[8],inactive
same,AC50,[10],100 µM (active) and 26.2 µM (active)
same,outcome,[10],inactive
same,AC50,[11],116 µM (active)
same,outcome,[11],inactive
same,outcome,[12],inactive
same,AC50,[13],7.85 µM (active)
same,outcome,[14],inactive
same,outcome,[15],inactive
same,outcome,[16],inactive
same,outcome,[20],inactive
O=C(O)Cn1c(=O)n(Cc2ccc(Br)cc2F)c(=O)c2ccc(Cl)cc21,outcome,[1],inactive
same,outcome,[2],inactive
same,outcome,[4],inactive
same,outcome,[19],inactive
same,outcome,[5],inactive
same,outcome,[6],inactive
same,outcome,[7],inactive
same,outcome,[8],inactive
same,AC50,[9],161 µM (active)
same,AC50,[10],26.5 µM (active)
same,outcome,[11],inactive
same,outcome,[12],inactive
same,outcome,[13],inactive
same,outcome,[14],inactive
same,outcome,[15],inactive
same,outcome,[16],inactive
same,outcome,[20],inactive
